This note sets out measurements from PubChem BioAssay (EPA / NIEHS).

Assay [1] in a line: ATG_E_Box_CIS: Attagene CIS-FACTORIAL HepG2 Assay for human Enhancer Box (E-box) (AID 2282936). As to conditions: HepG2 E-box cis-reporter transcription, actives raise or lower the signal. The essentials: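 HepG2 cells transiently transfected with multiplexed cis-element reporter units sensing endogenous transcription factor activity; 24 h compound exposure. Reporter mRNA measured by RT-PCR, 6-FAM primer extension, HpaI digestion and capillary electrophoresis; bidirectional fit versus DMSO.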

Assay [2] in a line: ATG_M_61_CIS: Attagene CIS-FACTORIAL HepG2 Assay for M61 Transcription Factor (Internal Marker) (AID 2282937). The settings on record: HepG2 Attagene CIS-FACTORIAL M61 internal marker reporter; actives raise or lower the signal. In a few lines: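 Cells were transfected with reporter units under cis-regulatory promoters, treated with chemicals for 24 h, then lysed for RNA. Reporter transcripts were quantified by RT-PCR and capillary electrophoresis, and activity was fitted bidirectionally against DMSO.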

A short description of assay [3]: ATG_EGR_CIS: Attagene CIS-FACTORIAL HepG2 Assay for human Early Growth Response 1 (EGR1) (AID 2282938). As to conditions: HepG2 Attagene CIS-FACTORIAL EGR reporter mRNA; actives raise or lower the signal. The essentials: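 Endogenous TF activity in HepG2 liver cells was gauged through cis-promoter reporter constructs transiently transfected. After 24 h dosing, reporter mRNA was quantified by RT-PCR and capillary electrophoresis, and curves fitted in both directions versus DMSO.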

Assay [4] is described as follows: ATG_M_19_CIS: Attagene CIS-FACTORIAL HepG2 Assay for M19 Transcription Factor (Internal Marker) (AID 2282939). The settings on record: HepG2 Attagene CIS-FACTORIAL M19 internal marker reporter; actives raise or lower the signal. The essentials:
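HepG2, MRTU transient transfection, 24 h dosing. Total RNA → RT-PCR → 6-FAM primer extension → HpaI digest → CE fluorescence. Bidirectional curve fit, DMSO negative control.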

Assay [5] in a line: ATG_ERE_CIS: Attagene CIS-FACTORIAL HepG2 Assay for Estrogen Response Element (ERE) (AID 2282940). As to conditions: HepG2 ERE cis-reporter, Attagene RNA transcript; actives raise or lower the signal. The essentials: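 After a 24 h chemical treatment, RNA from reporter-transfected HepG2 cells is reverse-transcribed, PCR-amplified and fluorescently labelled. Fragments separated by capillary electrophoresis give reporter signal; DMSO serves as negative control.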

Assay [6] in a line: ATG_Ets_CIS: Attagene CIS-FACTORIAL HepG2 Assay for human Erythroblast Transformation Specific (ETS) (AID 2282941). The settings on record: HepG2 ETS cis-reporter transcription, actives raise or lower the signal. The essentials:
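Steps: transfect HepG2 with multiple reporter units; treat compound 24 h; isolate RNA, DNase-treat, reverse-transcribe; PCR-amplify, label with 6-FAM, digest with HpaI; separate by capillary electrophoresis. Activity fitted both directions versus DMSO.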

Assay [7] addresses Hepatocyte nuclear factor 3-beta (Homo sapiens) (UniProt Q9Y261). Briefly: ATG_FoxA2_CIS: Attagene CIS-FACTORIAL HepG2 Assay for human Forkhead box A2 (FOXA2) (AID 2282942). As to conditions: HepG2 cis-reporter transcription factor activity, 24 h; actives raise or lower the signal. In a few lines:
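Endogenous transcription factor activity was read in HepG2 cells carrying transiently transfected cis-promoter reporter units. After 24 h dosing, reporter mRNA was quantified by RT-PCR and capillary electrophoresis, and values fitted bidirectionally versus DMSO.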

The nature of assay [8]: ATG_FoxO_CIS: Attagene CIS-FACTORIAL HepG2 Assay for human Forkhead box O (FoxO) (AID 2282943). As to conditions: HepG2 Attagene cis-reporter, FoxO element, mRNA; actives raise or lower the signal. In a few lines:
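24 h chemical exposure, HepG2 with transient cis-MRTU transfection. RNA extraction, oligo(dT) RT, reporter-specific PCR, primer-extension labelling, HpaI digestion, CE fragment analysis; bidirectional fit, DMSO baseline.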

Assay [9] is described as follows: ATG_GATA_CIS: Attagene CIS-FACTORIAL HepG2 Assay for human GATA Binding Protein (AID 2282944). As to conditions: HepG2 GATA cis-element reporter, Attagene multiplex mRNA; actives raise or lower the signal. The essentials: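 Cells: HepG2, transiently transfected with cis-regulated reporter transcription units. Exposure: 24 h. Detection: RT-PCR plus capillary electrophoresis of FAM-labeled fragments. Analysis: bidirectional, DMSO as baseline.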

Assay [10] can be described thus: ATG_GLI_CIS: Attagene CIS-FACTORIAL HepG2 Assay for human Zinc Finger Protein GLI1 (AID 2282945). As to conditions: HepG2, Attagene cis-factorial reporter mRNA, GLI element; actives raise or lower the signal. The essentials:
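HepG2 cells transiently transfected with cis-promoter multiplexed reporter units report endogenous transcription factor activity. After 24 h chemical exposure, reporter mRNA was quantified by RT-PCR, 6-FAM labelling, HpaI digestion and capillary electrophoresis, with bidirectional fitting against DMSO.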

Assay [11] is described as follows: ATG_GRE_CIS: Attagene CIS-FACTORIAL HepG2 Assay for human Glucocorticoid Response Elements (GRE) (AID 2282947). The settings on record: HepG2 GRE cis-reporter, Attagene multiplex mRNA; actives raise or lower the signal. In a few lines:
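HepG2 cells transiently transfected with multiple cis-promoter reporter units measure endogenous TF activity; 24 h compound exposure. Reporter mRNA quantified by RT-PCR, FAM labelling, HpaI digestion and capillary electrophoresis; bidirectional fit vs DMSO baseline.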

Assay [12] can be described thus: ATG_ISRE_CIS: Attagene CIS-FACTORIAL HepG2 Assay for human Interferon Regulatory Factor 1 (IRF1) binding to an Interferon-Stimulated Response Element (ISRE) (AID 2282948). As to conditions: HepG2 ISRE cis-reporter (Attagene), mRNA transcription readout; actives raise or lower the signal. The essentials:
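Transfected HepG2 (multiple reporter transcription units, cis elements) dosed 24 h. RNA → oligo(dT) RT → PCR → 6-FAM primer extension → HpaI → CE. DMSO = negative control/baseline.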

The nature of assay [13]: ATG_M_32_CIS: Attagene CIS-FACTORIAL HepG2 Assay for M32 Transcription Factor (Internal Marker) (AID 2282949).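 Further: background control marker of the multiplexed CIS panel rather than a real target.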 As to conditions: HepG2 Attagene cis-factorial M32 reporter, mRNA; actives raise or lower the signal. In a few lines: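 Internal background marker read-out: RT-PCR/capillary electrophoresis fluorescence of reporter transcripts from transiently transfected HepG2 cells after 24 h chemical exposure. Activity fitted bidirectionally relative to DMSO negative control.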

Assay [14] in a line: ATG_M_06_CIS: Attagene CIS-FACTORIAL HepG2 Assay for M06 Transcription Factor (Internal Marker) (AID 2282950). The settings on record: HepG2 Attagene CIS-FACTORIAL M06 internal marker reporter; actives raise or lower the signal. In a few lines:
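Measured 24 h post-dosing in transiently transfected HepG2 cells, this internal-marker endpoint reports reporter mRNA via RT-PCR with fluorescent primer extension and capillary electrophoresis. DMSO served as negative control and baseline for bidirectional fitting.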

Assay [15] concerns the target Hepatocyte nuclear factor 6 (Homo sapiens) (UniProt Q9UBC0). Description: ATG_HNF6_CIS: Attagene CIS-FACTORIAL HepG2 Assay for human Hepatocyte Nuclear Factor 6 (HNF6) (AID 2282952). The settings on record: HepG2 Attagene cis-factorial HNF6 reporter transcription; actives raise or lower the signal. The essentials:
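Reporter mRNA induction or loss in HepG2 after 24 h exposure; transient cis-MRTU transfection; fragments quantified by capillary electrophoresis; bidirectional analysis, DMSO as negative control.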

Assay [16] deals with Heat shock factor protein 1 (Homo sapiens) (UniProt Q00613). Briefly: ATG_HSE_CIS: Attagene CIS-FACTORIAL HepG2 Assay for human Heat Shock Transcription Factor 1 (HSE) (AID 2282953). The settings on record: HepG2 HSE cis-reporter, Attagene RNA transcription; actives raise or lower the signal. The essentials: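 Reporter mRNA induction in HepG2 is measured 24 h after dosing, using transiently transfected multiplexed cis-regulated reporter units. Signal comes from capillary electrophoresis of labelled RT-PCR products, with DMSO as negative control.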
Sequence of Heat shock factor protein 1 (Homo sapiens) (Q00613 whole entry, looked up): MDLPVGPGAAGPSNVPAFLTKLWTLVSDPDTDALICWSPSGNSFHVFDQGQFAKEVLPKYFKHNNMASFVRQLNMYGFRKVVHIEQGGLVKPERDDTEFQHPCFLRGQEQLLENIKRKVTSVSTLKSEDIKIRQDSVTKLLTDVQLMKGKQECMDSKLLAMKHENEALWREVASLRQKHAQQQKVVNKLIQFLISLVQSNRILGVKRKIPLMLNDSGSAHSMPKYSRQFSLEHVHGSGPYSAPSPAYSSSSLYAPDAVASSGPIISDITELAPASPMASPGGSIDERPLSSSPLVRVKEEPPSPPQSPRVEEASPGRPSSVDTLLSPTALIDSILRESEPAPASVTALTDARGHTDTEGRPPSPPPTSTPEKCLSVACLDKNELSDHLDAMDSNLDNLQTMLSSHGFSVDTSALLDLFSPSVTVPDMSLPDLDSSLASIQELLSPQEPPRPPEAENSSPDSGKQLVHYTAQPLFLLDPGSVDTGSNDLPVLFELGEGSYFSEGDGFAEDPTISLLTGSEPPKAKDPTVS

Assay [17] is described as follows: ATG_MRE_CIS: Attagene CIS-FACTORIAL HepG2 Assay for human Metal Responsive Element (MRE) (AID 2282954). As to conditions: HepG2 MRE cis-reporter transcription, Attagene multiplex; actives raise or lower the signal. The essentials: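 HepG2 cells transiently transfected with multiple cis-element reporter units measure endogenous MTF1-driven transcription. After 24 h compound exposure, reporter mRNA is quantified by RT-PCR with 6-FAM labelling, HpaI digestion and capillary electrophoresis; bidirectional fits versus DMSO.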

Assay [18] in a line: ATG_PBREM_CIS: Attagene CIS-FACTORIAL HepG2 Assay for human Phenobarbital-responsive Enhancer Module (PBREM) (AID 2282955). As to conditions: HepG2 PBREM cis-reporter, Attagene multiplexed transcription; actives raise or lower the signal. In a few lines: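 Fluorescence of labelled reporter cDNA fragments, resolved by capillary electrophoresis, gives mRNA induction in transfected HepG2 cells treated for 24 h; DMSO serves as negative control and baseline.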

The target in assay [19] is Hypoxia-inducible factor 1-alpha (Homo sapiens) (UniProt Q16665). Briefly: ATG_HIF1a_CIS: Attagene CIS-FACTORIAL HepG2 Assay for human Hypoxia Inducible Factor 1 (HIF1A) (AID 2282951). As to conditions: HepG2 Attagene cis-factorial HIF1a reporter transcription; actives raise or lower the signal. The essentials:
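Measures endogenous transcription-factor activity through cis-regulated reporter mRNA in HepG2. Cells dosed 24 h; transcripts quantified by RT-PCR with 6-FAM-labelled products separated by capillary electrophoresis; DMSO serves as negative control.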

Calls of active or inactive are those of the source. How the source made its calls: active means hit-call score of the fitted dose curve at least 0.9, where 1 is the maximum; inactive means score below 0.9.

Sequence of Hepatocyte nuclear factor 3-beta (Homo sapiens) (Q9Y261 whole entry, looked up): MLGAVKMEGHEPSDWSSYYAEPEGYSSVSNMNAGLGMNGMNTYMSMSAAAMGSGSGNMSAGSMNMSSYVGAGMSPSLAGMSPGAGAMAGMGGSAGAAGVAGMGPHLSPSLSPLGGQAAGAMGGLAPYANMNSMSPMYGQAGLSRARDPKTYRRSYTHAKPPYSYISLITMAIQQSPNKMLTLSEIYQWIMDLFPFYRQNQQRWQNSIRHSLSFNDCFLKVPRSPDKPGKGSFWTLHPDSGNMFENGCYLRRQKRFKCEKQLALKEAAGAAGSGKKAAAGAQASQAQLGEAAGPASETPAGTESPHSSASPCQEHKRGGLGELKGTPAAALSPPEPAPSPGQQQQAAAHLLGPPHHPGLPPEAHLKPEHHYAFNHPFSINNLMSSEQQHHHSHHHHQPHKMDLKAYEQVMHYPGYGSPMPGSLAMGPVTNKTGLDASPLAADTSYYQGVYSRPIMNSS
Sequence of Hepatocyte nuclear factor 6 (Homo sapiens) (Q9UBC0 whole entry, looked up, the tested form may be a part): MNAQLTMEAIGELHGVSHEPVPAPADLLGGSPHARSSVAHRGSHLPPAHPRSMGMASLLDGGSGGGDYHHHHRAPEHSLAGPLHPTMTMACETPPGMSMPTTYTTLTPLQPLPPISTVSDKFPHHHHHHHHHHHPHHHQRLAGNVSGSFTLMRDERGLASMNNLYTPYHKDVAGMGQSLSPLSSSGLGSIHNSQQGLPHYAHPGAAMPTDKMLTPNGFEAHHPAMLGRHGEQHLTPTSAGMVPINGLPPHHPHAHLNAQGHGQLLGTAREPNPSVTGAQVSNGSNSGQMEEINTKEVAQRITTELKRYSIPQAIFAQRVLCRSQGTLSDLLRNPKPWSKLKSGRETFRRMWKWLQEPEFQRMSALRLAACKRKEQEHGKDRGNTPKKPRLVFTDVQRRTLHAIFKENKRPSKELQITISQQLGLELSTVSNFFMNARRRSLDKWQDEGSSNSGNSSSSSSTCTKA
Sequence of Hypoxia-inducible factor 1-alpha (Homo sapiens) (Q16665 whole entry, looked up): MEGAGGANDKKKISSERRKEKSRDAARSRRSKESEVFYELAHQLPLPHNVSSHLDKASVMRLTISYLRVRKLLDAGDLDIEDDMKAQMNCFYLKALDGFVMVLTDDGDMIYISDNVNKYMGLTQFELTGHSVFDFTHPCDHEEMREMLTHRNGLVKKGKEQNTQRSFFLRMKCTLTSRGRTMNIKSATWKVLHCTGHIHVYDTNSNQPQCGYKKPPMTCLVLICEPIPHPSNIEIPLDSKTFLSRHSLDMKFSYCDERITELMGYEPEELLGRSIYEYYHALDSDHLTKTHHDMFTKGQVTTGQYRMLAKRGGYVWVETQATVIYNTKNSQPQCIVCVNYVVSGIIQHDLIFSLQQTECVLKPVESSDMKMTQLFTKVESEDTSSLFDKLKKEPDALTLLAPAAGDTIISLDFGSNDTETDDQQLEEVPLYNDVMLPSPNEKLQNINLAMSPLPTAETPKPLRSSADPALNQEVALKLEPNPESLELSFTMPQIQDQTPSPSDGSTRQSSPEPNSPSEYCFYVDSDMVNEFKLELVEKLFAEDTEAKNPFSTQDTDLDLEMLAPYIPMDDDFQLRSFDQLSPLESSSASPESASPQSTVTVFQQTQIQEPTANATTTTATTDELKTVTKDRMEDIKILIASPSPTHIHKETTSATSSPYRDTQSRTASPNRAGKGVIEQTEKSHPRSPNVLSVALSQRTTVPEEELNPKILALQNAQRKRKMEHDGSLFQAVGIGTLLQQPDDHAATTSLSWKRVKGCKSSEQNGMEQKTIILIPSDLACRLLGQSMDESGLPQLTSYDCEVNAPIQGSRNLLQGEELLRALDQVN

As to `O=C(O)CCSCCC(=O)O`, the result in [1], in assay [2], in assay [3], in [4], in assay [5] and in assay [6] was inactive. Further, the outcome in assay [7], in [8], in assay [9], in assay [10], in [11] and in assay [12] was inactive. Moreover, the compound was classed as inactive in assay [13], in [14], in assay [15], in assay [16], in [17] and in assay [18].
On to `O=C(O)CCCCC1CCSS1` (configuration not stated), for which the outcome in [1], in [2], in assay [3], in assay [4], in assay [5] and in [6] was inactive. Besides, the outcome in [7], in assay [8], in assay [9], in [10], in assay [11] and in assay [12] was inactive. The result in assay [14], in assay [15], in [16] and in assay [17] was inactive.
Take `CCC/C=C/C=O`: the outcome in assay [1], in [2], in assay [3], in assay [4], in assay [5] and in assay [6] was inactive. For the same compound, the compound was classed as inactive in [7], in [8], in assay [9], in assay [10], in [11] and in assay [12]. Besides, the result in assay [13], in assay [14], in assay [19], in assay [15], in [16] and in [17] was inactive. For the same compound, in assay [18], the result was inactive.
As for `C[C@]12CC[C@H]3[C@@H](CCC4=CC(=O)CC[C@@]43C)[C@@H]1CC[C@@H]2C(=O)CO`, the result in assay [1], in [2], in [4], in [6], in assay [7] and in assay [8] was inactive. Further, the compound was called inactive in [9], in assay [10], in [11], in assay [13], in [14] and in assay [15]. In addition, the concentration at half-maximal activity (AC50) in assay [3] was 55.9 µM (active); in assay [5], 0.635 µM (active); in assay [12], 100 µM (active); in assay [16] it was 60.1 µM (active); in [17], 100 µM (active); in [18], 3.31 µM (active).
Take `CCC(C)(O)CCC=C(C)C` (configuration not stated): the outcome in assay [1], in assay [2], in assay [3], in [4], in [5] and in assay [6] was inactive. Further, the result in assay [7], in assay [8], in assay [9], in [11], in assay [12] and in assay [13] was inactive. Also, the call in [14], in assay [19], in assay [15], in assay [16] and in assay [17] was inactive.
For the compound `CNCCCC12CCC(c3ccccc31)c1ccccc12`, the result in assay [1], in assay [2], in assay [4], in [5], in assay [7] and in [8] was inactive. Besides, the call in assay [9], in assay [11], in assay [13], in [15], in assay [16] and in assay [18] was inactive. Moreover, the AC50 in [3] was 15.7 µM (active); in [6], 11.1 µM (active); in [10] it was 15.7 µM (active); in assay [12] it was 17.9 µM (active); in [17], 16.6 µM (active).
`CC(=O)O[C@H](CC(=O)[O-])C[N+](C)(C)C`: the outcome in assay [1], in assay [2], in assay [3], in assay [4], in assay [5] and in assay [6] was inactive. In addition, the outcome in assay [7], in assay [8], in assay [9], in assay [10], in [11] and in assay [12] was inactive. Further, the compound was called inactive in assay [13], in assay [14], in [15], in [16] and in [17].

For orientation: AC50 means the midpoint of the concentration-response curve, whichever way the signal moves.
